# Results taken from PubChem BioAssay (NCATS).
# The source made the active and inactive calls. A call without a number means that no potency is given here. Calls follow the shape of the dose curve; as a rule, active = well fitted curve in the direction sought with a large enough effect; inconclusive = small, poorly fitted or top-dose-only effect, or another doubt; inactive = no such curve, though single readings can be large or run the other way.
# Target: Guanine nucleotide-binding protein G(i) subunit alpha-1 (Homo sapiens) (UniProt P63096)
# Sequence (P63096 whole entry, looked up): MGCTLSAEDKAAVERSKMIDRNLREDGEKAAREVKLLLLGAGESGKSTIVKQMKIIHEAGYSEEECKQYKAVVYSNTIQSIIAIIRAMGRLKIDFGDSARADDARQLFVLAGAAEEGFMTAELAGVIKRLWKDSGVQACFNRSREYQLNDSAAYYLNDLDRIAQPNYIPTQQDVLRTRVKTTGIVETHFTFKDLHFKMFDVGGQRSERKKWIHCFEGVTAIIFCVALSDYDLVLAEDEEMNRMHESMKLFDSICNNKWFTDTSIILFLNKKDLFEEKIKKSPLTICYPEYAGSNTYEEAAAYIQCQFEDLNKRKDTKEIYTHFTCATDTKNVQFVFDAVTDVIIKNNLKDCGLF
# Test: qHTS Assay for Inhibitors of RGS12 GoLoco Motif Activity (Green Fluorophore) (AID 879);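 also: negative values mean loss of peptide binding seen as reduced polarization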
# Details: Galphai1/FITC-RGS12 GoLoco peptide, fluorescence polarization; series mostly up to 57.1 µM
# Method in brief: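 Fluorescence polarization assay: 50 nM Gαi1 with 10 nM FITC-labeled RGS12 GoLoco peptide in 10 mM Tris pH 7.5, 150 mM NaCl, 0.1 mM GDP, 0.05% NP40, 10 min at room temperature with compound.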
row,Structure (SMILES),Potency
1,c1ccc2c(c1)CC(N1CCN(c3cccc4c3OCCO4)CC1)C2,inactive
2,CCCn1c(=O)c2c(ncn2C)n(CCC)c1=O,inactive
3,O=C1NC(=O)c2cc(Nc3ccccc3)c(Nc3ccccc3)cc21,inactive
4,N[C@@H](Cc1ccc(O)c(I)c1)C(=O)O,inactive
5,CCN(CC)CCCCCCCCOC(=O)c1cc(OC)c(OC)c(OC)c1,inactive
6,COc1cc(N)c(Cl)cc1C(=O)OCCN1CCCCC1,inactive
7,CC(C)Cn1c(=O)n(C)c(=O)c2[nH]cnc21,inactive
8,CCSC(=N)N,inactive
9,O=C1Cc2c([nH]c3ccc(Br)cc23)-c2ccccc2N1,inactive
10,NC(=O)CNCCC(c1ccccc1)c1ccccc1,inactive
11,Nc1ccc(-c2nc3ccc(-c4nc5ccc(N)cc5[nH]4)cc3[nH]2)cc1,inactive
12,CN1CCN(c2nc3cc(C(F)(F)F)ccc3n3cccc23)CC1,inactive
13,C=CC[C@H](N)C(=O)O,inactive
14,N#C/C(=C\c1ccc(O)c(O)c1)C(=O)NCCc1ccccc1,inactive
15,S=C(S)N1CCCC1,inactive
16,Cc1ccc([N+](=O)[O-])cc1S(=O)(=O)N(C)C,inactive
17,CC(C)(C)c1cc(/C=C(\C#N)C(N)=S)cc(C(C)(C)C)c1O,inactive
18,Clc1nccc2c1ccc1ccccc12,inactive
19,O=C(O)/C=C/c1ccc(O)c(O)c1,inactive
20,Fc1ccc(CN(C2=NCCN2)c2c(Cl)cccc2Cl)cc1,inactive
21,Cn1c(=O)c2[nH]c(C3CCCC3)nc2n(C)c1=O,inactive
22,Nc1ccc(-c2ccc3ccccc3n2)cc1,inactive
23,Nc1ccc(N2C(=O)c3ccccc3C2=O)c(Cl)c1,inactive
